Screen size: about 13,000 compounds; about 3,200 (25%) showed an effect of 50% or more. Some of the results follow.
The compounds below were run on P. falciparum stage V gametocytes. Conditions: 48 h, 5 µM; inhibitor.
Design: BacTiter-Glo ATP luminescence viability of purified stage V gametocytes in 384-well plates, per cent inhibition versus DMSO
With `Nc1nccc2ccc(-c3ccc(OCc4ccccc4)cc3)cc12` [TCMDC-133423] the “% Inhibition” value was 12.93%.
`CC1(C)CCC(C)(C)c2c1ccc(C1CCN(CCCCNC(=O)c3ccc(-c4ccc(C#N)cc4)cc3)CC1)c2OCC(N)=O` [TCMDC-135627] was tested, and the “% Inhibition” value was 76.03%.
With `Fc1ccc(Nc2ccnc3cc(-c4ccc(CNCCN5CCOCC5)o4)ccc23)c(Cl)c1` [TCMDC-138451] the “% Inhibition” value was 28.52%.
`Cc1nc(N)nc(N)c1CCCOc1cccc(Cl)c1` [TCMDC-138067] was tested, and the “% Inhibition” value was -4.32%.
`C[C@H](Cc1ccc(OCCCCCOc2ccc(C[C@@H](C)NC[C@H](O)c3cccc(Cl)c3)cc2)cc1)NC[C@H](O)c1cccc(Cl)c1` [TCMDC-131563] was tested, and the “% Inhibition” value was 110.4%.
For `c1cc(-c2ccc(CNC3CC3)cc2)cc(-c2nc3ccccc3[nH]2)c1` [TCMDC-132538], the “% Inhibition” value was -44.27%.
`O=C(Nc1ccc2c(c1)CCC2)c1nc(N2CCN(c3ccncc3)CC2)ccc1Cl` [TCMDC-135105] was tested, and the “% Inhibition” value was 30.18%.
For `COc1ccc(CN2CCCN(Cc3ccc(C(=O)Nc4ccc(Cl)cc4)cc3)CC2)cc1` [TCMDC-136409], the “% Inhibition” value was 0.3374%.
With `Cc1ccc(-c2cccc3c(NC(=O)Nc4ccc5nccc(N6CCN(C)CC6)c5c4)cccc23)cn1` [TCMDC-139367] the “% Inhibition” value was -6.741%.
In the case of `CCN(CC)S(=O)(=O)n1ncc2c3c(N)nc(N)nc3ccc21` [TCMDC-137302], the “% Inhibition” value is reported as -23.31%.
In the case of `c1ccc(C(c2cccs2)N2CCN(Cc3ccc(OCCCN4CCCCC4)cc3)CC2)cc1` (stereo not drawn) [TCMDC-141954], the “% Inhibition” value is reported as 38.42%.
In the case of `COc1ccc2nc(C)cc(NN=Cc3ccccc3F)c2c1` [TCMDC-142083], the “% Inhibition” value is reported as 38.04%.
`CC1(C)N=C(N)N=C(N)N1OCCOc1cccc(C(F)(F)F)c1` [TCMDC-131615] was tested, and the “% Inhibition” value was 4.099%.
`COc1cc(Cc2cnc(N)nc2N)cc(OCCCCC2NC(=O)NC2=O)c1OC` (stereo not drawn) [TCMDC-137299] was tested, and the “% Inhibition” value was 4.359%.
`O=C(/C=C/c1ccc(Cl)c(Cl)c1)NC1CCC(CN2CCC(Cc3cc4ccccc4[nH]3)CC2)CC1` (stereo not drawn) [TCMDC-140232] was tested, and the “% Inhibition” value was -17.26%.
In the case of `CCCN1CCCN(Cc2cccc(NC(=O)c3ccc(-c4ccccc4)cc3)c2)CC1` [TCMDC-141843], the “% Inhibition” value is reported as -30.15%.
In the case of `CN(C)Cc1ccc(-c2cc3c(-c4ccc(CN(C)C)cc4)ccnc3[nH]2)cc1` [TCMDC-132409], the “% Inhibition” value is reported as 78.19%.
`CCCn1c(SCC(=O)Nc2cc(Cl)ccc2Cl)n[nH]c1=O` [TCMDC-123548] was tested, and the “% Inhibition” value was -15.86%.
`CCOc1ccc2nc(C)cc(NN=Cc3ccc(Cl)cc3)c2c1` [TCMDC-142091] was tested, and the “% Inhibition” value was 100.1%.
`Cc1cccc2[nH]c(-c3cccc(-c4ccc(NC(=O)C(C)CN(C)C)cc4)c3)nc12` (stereo not drawn) [TCMDC-137111] was tested, and the “% Inhibition” value was 95.4%.
For `COc1ccccc1C1CC(c2ccccc2)=NN1C(=O)c1ccco1` (stereo not drawn) [TCMDC-124921], the “% Inhibition” value was 5.682%.
For `CC(C)n1ncc2c3c(N)nc(N)nc3ccc21` [TCMDC-137866], the “% Inhibition” value was 12.93%.
With `CN(C)c1ccc(-c2csc(C(=O)NCC3CCN(Cc4ccc(C(C)(C)C)cc4)C3)c2)cc1` (stereo not drawn) [TCMDC-134449] the “% Inhibition” value was 80.7%.
In the case of `O=C(Cc1cn(-c2ccccc2)nc1-c1ccc(Cl)cc1)Nc1nccs1` [TCMDC-124872], the “% Inhibition” value is reported as -9.075%.
In the case of `O=C(O[C@@H]1CN[C@H](C#Cc2cc3c(Nc4ccc5c(cnn5Cc5ccccc5)c4)ncnc3s2)C1)N1CCCC1` [TCMDC-135376], the “% Inhibition” value is reported as 21.76%.
For `CNS(=O)(=O)c1ccc2c(c1)nc(C1CCN(CC3CCC(NC(=O)/C=C/c4ccc(Cl)c(Cl)c4)CC3)CC1)n2C` (stereo not drawn) [TCMDC-140374], the “% Inhibition” value was 8.841%.
For `O=C(Nc1ccc([N+](=O)[O-])cc1)Nc1nc2ccc(Cl)cc2s1` [TCMDC-123703], the “% Inhibition” value was 38.6%.
In the case of `O=C(C=Cc1cn(-c2ccccc2)nc1-c1cccs1)N1CCN(c2ccncc2)CC1` [TCMDC-125063], the “% Inhibition” value is reported as 51.82%.
`CC(C)c1ccc(NC(=O)c2ccc(C(=O)NC3CCN(Cc4ccccc4)CC3)cc2)cc1` [TCMDC-136752] was tested, and the “% Inhibition” value was -24.91%.
`CC1(C)N=C(N)N=C(N)N1OCc1cccc2c1ccc1ccccc12` [TCMDC-131327] was tested, and the “% Inhibition” value was 39.55%.
In the case of `Nc1nc(N)c2c(ccn2Cc2cc3c(cc2Cl)OCO3)n1` [TCMDC-137328], the “% Inhibition” value is reported as -14.37%.
In the case of `O=C(Nc1ccc(N2CCCCC2)c(Cl)c1)c1ccco1` [TCMDC-124392], the “% Inhibition” value is reported as 30.55%.
With `CC(C)(C)[C@@H](Nc1ccc(C#N)c2ccccc12)C(=O)NC1(Cc2ccc(O)cc2)CCCC1` [TCMDC-136782] the “% Inhibition” value was 18.1%.
For `C#CCN(Cc1ccc2nc(N)[nH]c(=O)c2c1)c1ccc(C(=O)N[C@@H](CCC(=O)O)C(=O)O)cc1` [TCMDC-131823], the “% Inhibition” value was -7.091%.
With `CCCC(C)NC(=O)[C@H]1CNCCN1C(=O)CCCc1ccccc1` (stereo partly drawn) [TCMDC-141270] the “% Inhibition” value was 1.864%.
In the case of `CC(C)(C)OC(=O)/C=C(\C(=O)OCc1ccc([N+](=O)[O-])cc1)c1csc(NC(c2ccccc2)(c2ccccc2)c2ccccc2)n1` [TCMDC-131971], the “% Inhibition” value is reported as 65.48%.
With `O=C(Nc1ccc(Cl)c(Cl)c1)Nc1ccc2nccc(N3CCNCC3)c2c1` [TCMDC-139452] the “% Inhibition” value was -0.1389%.
With `O=C(Nc1ccc2c(c1)CNCC2)c1ccc(-c2ccc(Cl)cc2)cc1` [TCMDC-141479] the “% Inhibition” value was 71.62%.
With `COc1ccc(C(=O)N2CCC3(CC2)C(=O)N(CC(=O)NCC2CCCCC2)CN3c2ccccc2)c(OC)c1` [TCMDC-125170] the “% Inhibition” value was -47.66%.
For `COc1cc2c(cc1OCCN1CCC(N3CCCC3)CC1)N(C(=O)/C=C/c1ccccc1Cl)CC2` [TCMDC-140968], the “% Inhibition” value was 80.73%.
With `N=C(NCC1CC1c1ccccc1)c1cccc(C(=N)NCC2CC2c2ccccc2)n1` (stereo not drawn) [TCMDC-137456] the “% Inhibition” value was 113.7%.
In the case of `COc1ccc(-c2cccc(NC(=O)c3cccc(C#N)c3)c2)cc1CN1CCCN(C)CC1` [TCMDC-132621], the “% Inhibition” value is reported as 35.38%.
For `Cc1cccc(C(=O)Nc2ccnc(N3CCCN(Cc4cccc(O)c4)CC3)c2)c1` [TCMDC-134959], the “% Inhibition” value was -37.26%.
For `OC(c1cccc2ccccc12)C1CN(CCc2ccccc2)CCC1(O)c1ccccc1` (stereo not drawn) [TCMDC-131998], the “% Inhibition” value was 42.45%.
For `O=C(Nc1cccc(CN2CCN(Cc3ccc(O)cc3)CC2)c1)c1ccc(Cl)c(Cl)c1` [TCMDC-134619], the “% Inhibition” value was -11.77%.
`CCCCCCCN1CCC(CC(=O)Nc2ccnc3ccc(OC)cc23)CC1` [TCMDC-139181] was tested, and the “% Inhibition” value was 71.31%.
`O=C(NCc1ccc(Cl)c(Cl)c1)c1ccc(C2CCN(Cc3ccc4nc[nH]c4c3)CC2)cc1` [TCMDC-133069] was tested, and the “% Inhibition” value was -61.63%.
For `O=C1COc2ccccc2N1CCN1CCC(NCc2ccc(-c3cccs3)cc2)CC1` [TCMDC-135135], the “% Inhibition” value was -33.37%.
With `Cc1ccc(NC(=O)c2ccc3ncccc3c2)cc1OC1CCN(CCC(C)C)C1` (stereo not drawn) [TCMDC-133980] the “% Inhibition” value was 9.414%.
In the case of `O=C(NC(c1ccc(Cl)cc1)c1ccc2cccnc2c1O)c1ccccc1` (stereo not drawn) [TCMDC-123829], the “% Inhibition” value is reported as -93.03%.
With `CCCNCc1ccc(-c2ccc(CN(Cc3cnc(C)cn3)C(=O)/C=C/c3ccccc3C)cc2)nc1` [TCMDC-141545] the “% Inhibition” value was 35.86%.
For `CCOC(=O)c1ccc(NC(=O)N[C@@H](Cc2ccccc2)C(=O)NC2CCN(Cc3ccc(O)c(OC)c3)C2)cc1` (stereo partly drawn) [TCMDC-140503], the “% Inhibition” value was -11.63%.
With `COc1cc(C2NCC3(CCOCC3)c3cc4c(cc32)OCCO4)cc(OC)c1OC` (stereo not drawn) [TCMDC-125743] the “% Inhibition” value was -20.6%.
For `CC(=O)C=C1CC(=O)N(C[C@@H](O)[C@H]2O[C@@H]3OC(C)(C)O[C@@H]3[C@H]2O)c2ccccc2N1` [TCMDC-138271], the “% Inhibition” value was 11.95%.
For `Cc1nc2ccc(NC(=O)Nc3ccnc4ccc(C(F)(F)F)cc34)cc2o1` [TCMDC-139534], the “% Inhibition” value was -18.3%.
In the case of `COc1ccc(CNc2nc(NCCc3ccccc3)c3cc(OC)c(OC)cc3n2)cc1OC` [TCMDC-132019], the “% Inhibition” value is reported as 85.76%.
In the case of `COc1ccc(S(=O)(=O)N(CCCN2CCN(C)CC2)Cc2csc(-c3ccc(CNCc4ccccc4)cc3)n2)cc1` [TCMDC-141599], the “% Inhibition” value is reported as 65.47%.
`O=C(Nc1ccc(F)cc1)N1CCCN(c2ccnc3cc(Cl)ccc23)CC1` [TCMDC-133584] was tested, and the “% Inhibition” value was -23.79%.
`CN(C)CCNc1cc(-c2cccnc2)nc(-c2ccncc2)n1` [TCMDC-125595] was tested, and the “% Inhibition” value was -4.49%.
`Fc1cc(Cl)ccc1Nc1ccnc2cc(I)ccc12` [TCMDC-138376] was tested, and the “% Inhibition” value was -32.49%.
`O=C(Nc1cc2cc(-c3ccc(CN4CCCCC4)cc3)ccc2n2cnnc12)NC1CCCC1` [TCMDC-136882] was tested, and the “% Inhibition” value was 63.39%.
With `Cc1nc(-c2ccc(-c3ccc(C(=O)Nc4ccc(-n5ccnc5)c(N5CCN(C)CC5)c4)cc3)c(C)c2)no1` [TCMDC-131988] the “% Inhibition” value was 33.17%.
For `COC(=O)c1cccc(CNCc2cccc(-c3ccc(-c4nc5ccccc5[nH]4)s3)c2)c1.O=C(O)C(F)(F)F` [TCMDC-132944], the “% Inhibition” value was -0.1401%.
In the case of `O=C(/C=C/c1ccc(Cl)cc1)NCCCCCN1CCC(C(=O)Nc2ccc(Cl)cc2)CC1` [TCMDC-136115], the “% Inhibition” value is reported as 64.6%.
With `O=C(c1cccs1)N1N=C(c2cccs2)CC1c1cccc([N+](=O)[O-])c1` (stereo not drawn) [TCMDC-123688] the “% Inhibition” value was 10.72%.
For `N#Cc1cccc(NC(=O)NC2CCN(CCCCCNC(=O)C3CC3c3ccc(Cl)c(Cl)c3)CC2)c1` (stereo not drawn) [TCMDC-136250], the “% Inhibition” value was 5.084%.
